Values joined by “and” are separate entries in the source; they are usually repeats but may differ in a detail not shown here. Identical values can stand only once. Records with an inconclusive call do not appear. Where a call stands in place of a potency, no number is given. More than one record can exist for a structure, and the calls need not agree. Active and inactive are the calls of the source. Unless noted, calls follow the shape of the dose curve; as a rule, active = well fitted curve in the direction sought with a large enough effect in the repeat runs; inconclusive = weak or mixed curves; inactive = no such curve, though single readings can be large; an effect the other way counts as inactive or inconclusive.
Legend:
[1] = qHTS assay to identify small molecule agonists of the NFkB signaling pathway (AID 1159509; active = well fitted curve in the direction sought with a large enough effect in the signal ratio in the repeat runs, not every such curve was filed as active; the % refers to the signal ratio; also: series mostly up to about 61 µM)
Outline: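 Pathway activation was measured in ME-180 cells stably expressing beta-lactamase under NF-kB response element control. Substrate cleavage was read as the 460/530 nm emission shift after 5 hr compound incubation.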

[2] = qHTS assay to identify small molecule agonists of the NFkB signaling pathway - cell viability counter screen (AID 1159515; calls by dose curve; also: series mostly up to about 61 µM; nearly all actives have a fitted effect of over 55% in size)
Outline: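 Read by CellTiter-Glo luminescence (30 min, room temperature) in the wells also used for the beta-lactamase FRET read. ME-180 NFkB-bla cells at 2,000 per well were plated overnight, then exposed to compound for 5 hr at 37 C.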

[3] = qHTS assay to identify small molecule agonists of the endoplasmic reticulum stress response signaling pathway (AID 1159516; active = well fitted activation curve with a large enough effect in the signal ratio in the repeat runs, not every such curve was filed as active; the % refers to the signal ratio)
Outline: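 Ratiometric FRET readout (405 nm excitation; 460 and 530 nm emission) of a beta-lactamase gene driven by the ER stress response element, after 2 hr substrate loading. HeLa ESRE-bla cells were seeded overnight and treated with compounds for only 5 hr at 37 C.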

[4] = qHTS assay to identify small molecule agonists of the endoplasmic reticulum stress response signaling pathway - cell viability counter screen (AID 1159517; calls by dose curve; also: series mostly up to about 61 µM; nearly all actives have a fitted effect of over 50% in size)
Outline: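 ESRE-bla HeLa cells (1,500/well) were plated overnight at 37 C and exposed to compounds for 5 hr. After the 2 hr beta-lactamase substrate read, CellTiter-Glo went into the same wells, and luminescence was read after 30 min at room temperature.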

[5] = qHTS assay to identify small molecule antagonists of the retinoid-related orphan receptor gamma (ROR-gamma) signaling pathway - cell viability counter screen (AID 1159520); also: nearly all actives have a fitted effect of over 50% in size
Outline: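 Cytotoxicity was read from cellular ATP (CellTiter-Glo luminescence) after 16 hr at 37 C with 1 uM doxycycline induction. The inducer was added 2 hr after compound transfer to Tet-on ROR gamma CHO cells.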

[6] = molecular target: Nuclear receptor ROR-gamma (Homo sapiens) (UniProt P51449); experiment: qHTS assay to identify small molecule antagonists of the retinoid-related orphan receptor gamma (ROR-gamma) signaling pathway (AID 1159521; also: nearly all actives have a fitted effect of over 50% in size; also: potency is read from the fitted curve at half-maximal effect)
Outline: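 Antagonist read-out: drop in luminescence (ONE-Glo) from an RORE-LUC reporter in CHO cells with doxycycline-inducible ROR-gamma; 2 hr compound pretreatment, 1 uM doxycycline, 16 hr incubation at 37 C.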

[7] = qHTS assay to identify small molecule agonists of the AP-1 signaling pathway - cell viability counter screen (AID 1159525; calls by dose curve; also: nearly all actives have a fitted effect of over 55% in size)
Outline: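 Intracellular ATP by Cell Titer Glo luminescence (30 min, RT) in the same ME-180 AP-1-bla wells after the 5 h compound exposure at 37 °C. Normalised to tetra n-octyl ammonium bromide and DMSO controls.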

[8] = qHTS assay to identify small molecule agonists of the AP-1 signaling pathway (AID 1159526; calls by dose curve)
[9] = qHTS assay to identify small molecule antagonists of the retinoic acid receptor (RAR) signaling pathway (AID 1159552; also: nearly all actives have a fitted effect of over 50% in size)
Outline: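 Luminescent RARE reporter read-out in C3RL4 cells: 6 hr co-treatment at 37 C of test compounds with retinol at 1 uM final. Cells plated overnight beforehand; luciferase reagent incubated 30 min at room temperature before reading.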

[10] = qHTS assay to identify small molecule agonists of the retinoic acid receptor (RAR) signaling pathway (AID 1159553); also: potency is read from the fitted curve at half-maximal effect
Outline: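 Luminescence was measured 30 min after luciferase reagent addition at room temperature. Before that, C3RL4 reporter cells (1,000 per well, plated overnight) were treated with compound for 6 hr at 37 C and 5% CO2.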

[11] = qHTS assay to identify small molecule antagonists of the estrogen related receptor (ERR) signaling pathway from Tox21 library - cell viability counter screen (AID 1224834); also: nearly all actives have a fitted effect of over 30% in size; also: potency is read from the fitted curve at half-maximal effect
Outline: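 CellTiter-Fluor fluorescence, read after 30 min at 37 C, measures viability of ERR cells. Cells plated at 2,000/well and incubated 6 h before pin-tool compound addition, then exposed 17.5 hours at 37 C.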

[12] = molecular target: Retinoic acid receptor RXR-alpha (Homo sapiens) (UniProt P19793); experiment: qHTS assay to identify small molecule agonists of the RXR signaling pathway (AID 1159527; calls by dose curve; also: nearly all actives have a fitted effect of over 35% in size)
Chain of Retinoic acid receptor RXR-alpha (Homo sapiens) (P19793 whole entry, looked up): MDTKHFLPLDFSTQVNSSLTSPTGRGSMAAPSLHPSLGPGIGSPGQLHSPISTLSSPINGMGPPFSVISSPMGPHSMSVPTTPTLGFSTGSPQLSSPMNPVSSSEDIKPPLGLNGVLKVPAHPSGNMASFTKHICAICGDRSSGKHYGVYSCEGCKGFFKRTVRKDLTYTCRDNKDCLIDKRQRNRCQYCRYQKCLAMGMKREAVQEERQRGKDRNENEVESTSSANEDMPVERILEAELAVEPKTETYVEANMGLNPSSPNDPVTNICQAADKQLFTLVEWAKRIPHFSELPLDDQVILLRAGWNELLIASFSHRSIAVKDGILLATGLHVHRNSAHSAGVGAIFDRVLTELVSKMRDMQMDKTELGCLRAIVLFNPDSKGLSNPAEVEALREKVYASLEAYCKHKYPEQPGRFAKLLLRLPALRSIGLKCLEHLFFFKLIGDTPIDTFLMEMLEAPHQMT
Outline: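 Agonist-mode beta-lactamase reporter assay: HEK 293T RXR-alpha-UAS-bla cells treated 16 hr at 37 C with compounds, 9-cis retinoic acid as positive control. LiveBLAzer FRET substrate, 405 nm excitation, 460/530 nm emission.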

[13] = qHTS assay to identify small molecule agonists of the RXR signaling pathway - cell viability counter screen (AID 1159529)
Outline: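 CellTiter-Glo luminescence gave viability in the wells also read for beta-lactamase. Cells (RXR-alpha-UAS-bla HEK 293T, 2% charcoal-stripped FBS medium) had 5 hr plating, then 16 hr compound exposure at 37 C; tetraoctyl ammonium bromide served as positive control.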

[14] = qHTS assay to identify small molecule antagonists of the estrogen related receptor (ERR) signaling pathway - cell viability counter screen (AID 1224818);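 also: series mostly up to about 46 µM; viability measured after 17.5 h of compound exposure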
Outline: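 Cytotoxicity counter screen: fluorescence from CellTiter-Fluor, added after 17.5 h compound exposure at 37 C and read 30 min later. ERR cell line seeded at 2,000 cells/well, preincubated 6 h before dosing.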

[15] = qHTS assay to identify small molecule antagonists of the estrogen related receptor (ERR) signaling pathway (AID 1224819)
Outline: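 LOPAC library screened for antagonism as reduced One-Glo luminescence in ERR reporter cells (2,000/well). Compounds were added after 6 h pre-incubation and left 18 h at 37C; reading followed a 30 min room-temperature reagent step.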

[16] = qHTS assay to identify small molecule agonists of the estrogen related receptor (ERR) signaling pathway (AID 1224820)
Outline: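 An ERR cell line provided by NTP was seeded at 2,000 cells per well and allowed to settle for 6 h before compounds in DMSO were added. After 18 h at 37 C, luciferase activity was measured by One-Glo luminescence.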

[17] = tested on: estrogen-related receptor alpha (ERRalpha) with PGC-1alpha coactivator, human; experiment: qHTS assay to identify small molecule antagonists of the estrogen related receptor signaling pathway with the pleiotropic PPARgamma coactivator (PGC) (AID 1224821; calls by dose curve)
Outline: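 A PGC/ERR cell line supplied by NTP is seeded, allowed 6 h at 37 C, and treated with test compounds in DMSO for 18 h. Signal is then measured as luciferase luminescence using One-Glo.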

[18] = qHTS assay to identify small molecule antagonists of the estrogen related receptor signaling pathway with the pleiotropic PPARgamma coactivator (PGC) cell viability counter screen (AID 1224822; also: series mostly up to about 46 µM)
Outline: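 Viability counter-screen read by fluorescence intensity after 30 min with CellTiter-Fluor at 37 C; PGC/ERR reporter cells were exposed to compounds for 17.5 h at 37 C following a 6 h preincubation.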

[19] = qHTS assay to identify small molecule agonists of the estrogen related receptor signaling pathway with the pleiotropic PPARgamma coactivator (PGC) (AID 1224823)
Outline: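 Compounds dissolved in DMSO are added by pin tool to PGC/ERR cells that have settled for 6 h, and incubation continues 18 h at 37 C. Reporter output is measured as One-Glo luminescence.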

[20] = qHTS assay to identify small molecule antagonists of the retinoid acid receptor (RAR) signaling pathway - cell viability counter screen (AID 1159551); also: nearly all actives have a fitted effect of over 35% in size
Outline: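 Cytotoxicity counter screen: ATP content quantified by CellTiter-Glo luminescence in C3RL4 cells treated 6 hr at 37 C with compound and retinol (1 uM final). Cells plated at 1,000/well and cultured overnight before dosing.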

Structure (SMILES) | outcome [1] | outcome [2] | outcome [3] | Potency [4] | Potency [5] | Potency [6] | Potency [7] | Potency [8] | Potency [9] | Potency [10] | Potency [11] | Potency [12] | Potency [13] | outcome [14] | Potency [15] | Potency [16] | Potency [17] | outcome [18] | Potency [19] | Potency [20]
O=C(c1ccc(O)cc1)c1ccc(O)cc1O | inactive | inactive | inactive | inactive | inactive | inactive | inactive | inactive | inactive | inactive | inactive |  |  |  |  |  |  |  |  | 
O=C(O)c1cc(-c2ccccc2)nc2ccccc12 | inactive | inactive | inactive | inactive | inactive |  | inactive | inactive | inactive |  | inactive | inactive | inactive | inactive | inactive | inactive | inactive | inactive | inactive | 
C/C=C(C)/C=C/C=C(C)C | inactive | inactive | inactive | inactive | inactive |  | inactive |  |  |  | inactive | inactive | inactive |  |  |  |  |  |  | inactive
O=S(=O)(Oc1ccc(Cl)cc1Cl)c1ccccc1 | inactive | inactive | inactive | inactive | inactive | inactive | inactive | inactive | inactive | 68.6 µM (active) | inactive |  | inactive |  |  |  |  |  |  | 
CN(C)c1cccc(O)c1 | inactive | inactive | inactive | inactive | inactive |  | inactive | inactive | inactive | inactive and 34.4 µM (active) | inactive | inactive | inactive |  |  |  |  |  |  | inactive
O=C1N=C(O)CN1/N=C/c1ccc(-c2ccc([N+](=O)[O-])cc2)o1 | inactive | inactive | inactive | inactive | inactive | inactive | inactive | inactive |  |  | 43.3 µM (active) and 26.6 µM (active) |  | inactive |  |  |  |  |  |  | 
CS(=O)(=O)Nc1ccc([N+](=O)[O-])cc1Oc1ccccc1 | inactive | inactive | inactive | inactive | inactive |  | inactive | inactive |  |  | 30.6 µM (active) | inactive | inactive |  |  | inactive |  | inactive | inactive | inactive
CN(CCOc1ccc(CC2SC(=O)NC2=O)cc1)c1ccccn1 (configuration not stated) | inactive | inactive | inactive | inactive | inactive | inactive | inactive | inactive |  |  | inactive |  | inactive |  |  |  |  |  |  | 
CC1COc2ccccc2N1C(=O)C(Cl)Cl (configuration not stated) | inactive | inactive |  | inactive | inactive | 61 µM (active) and 48.5 µM (active) | inactive | inactive |  |  |  |  | inactive |  |  |  |  |  |  | inactive
CC(=O)[C@@]1(O)CC[C@H]2[C@@H]3CCC4=CC(=O)CC[C@]4(C)[C@H]3CC[C@@]21C | inactive | inactive | inactive | inactive | inactive | inactive | inactive | inactive | inactive | inactive | inactive |  | inactive | inactive |  |  |  | inactive |  | 
Nc1c(S(=O)(=O)O)cc(Br)c2c1C(=O)c1ccccc1C2=O | inactive | inactive | inactive | inactive | inactive | inactive | inactive | inactive | inactive | inactive | inactive and 24.3 µM (active) |  | inactive |  |  |  |  |  |  | 

Reference: PubChem BioAssay (Tox21)
